Legend:
Assay in all cases: SPOT peptide array binding signal intensity (averaged, normalized) (arbitrary units (background-subtracted, floor 0; scale differs between SH3 domains)); higher = stronger binding of the SH3 domain to the peptide
[1] = molecular target: AgAbp1
In short: (§1)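 Four yeast species supplied the SH3 domains, which were expressed as GST fusions in E. coli BL21(DE3) and purified on glutathione Sepharose. Incubation with cellulose membranes carrying synthetic 15-mer peptides, cysteines exchanged for serines, ran overnight at 4°C at 10 μg/ml in TBS-based blocking buffer. Binding signal is reported as normalized, background-subtracted spot intensity averaged over replicates, in arbitrary units not shared between domains.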

[2] = molecular target: AgBbc1
In short: as §1

[3] = molecular target: AgBem1-D1
In short: as §1

[4] = molecular target: AgBzz1-D1
In short: as §1

[5] = molecular target: AgBzz1-D2
In short: as §1

[6] = molecular target: AgCyk3
In short: as §1

[7] = molecular target: AgFus1
In short: as §1

[8] = molecular target: AgHof1
In short: as §1

[9] = molecular target: AgHse1
In short: as §1

[10] = molecular target: AgLsb1
In short: as §1

[11] = molecular target: AgLsb4
In short: as §1

[12] = molecular target: AgMyo5
In short: as §1

[13] = molecular target: AgNbp2
In short: as §1

[14] = molecular target: AgRvs167
In short: as §1

[15] = molecular target: AgSho1
In short: as §1

[16] = molecular target: AgSla1-D1-D2
In short: as §1

[17] = molecular target: AgSla1-D3
In short: as §1

[18] = molecular target: CaAbp1-D1
In short: as §1

[19] = molecular target: CaAbp1-D2
In short: as §1

[20] = molecular target: CaBbc1
In short: as §1

[21] = molecular target: CaBem1-D1
In short: as §1

[22] = molecular target: CaBzz1-D1
In short: as §1

[23] = molecular target: CaBzz1-D2
In short: as §1

[24] = molecular target: CaCyk3
In short: as §1

[25] = molecular target: CaFus1
In short: as §1

[26] = molecular target: CaHof1
In short: as §1

[27] = molecular target: CaHse1
In short: as §1

[28] = molecular target: CaLsb1
In short: as §1

[29] = molecular target: CaLsb4
In short: as §1

[30] = molecular target: CaMyo5
In short: as §1

[31] = molecular target: CaNbp2
In short: as §1

[32] = molecular target: CaRvs167
In short: as §1

[33] = molecular target: CaRvs167-3
In short: as §1

[34] = molecular target: CaSho1
In short: as §1

[35] = molecular target: CaSla1-D1-D2
In short: as §1

[36] = molecular target: CaSla1-D3
In short: as §1

[37] = molecular target: ScAbp1
In short: as §1

[38] = molecular target: ScBbc1
In short: as §1

[39] = molecular target: ScBem1-D1
In short: as §1

[40] = molecular target: ScBzz1-D1
In short: as §1

[41] = molecular target: ScBzz1-D2
In short: as §1

[42] = molecular target: ScCyk3
In short: as §1

[43] = molecular target: ScFus1
In short: as §1

[44] = molecular target: ScHof1
In short: as §1

[45] = molecular target: ScHse1
In short: as §1

[46] = molecular target: ScLsb1
In short: as §1

[47] = molecular target: ScLsb2
In short: as §1

[48] = molecular target: ScLsb3
In short: as §1

[49] = molecular target: ScLsb4
In short: as §1

[50] = molecular target: ScMyo3
In short: as §1

[51] = molecular target: ScMyo5
In short: as §1

[52] = molecular target: ScNbp2
In short: as §1

[53] = molecular target: ScPex13
In short: as §1

[54] = molecular target: ScRvs167
In short: as §1

[55] = molecular target: ScSho1
In short: as §1

[56] = molecular target: ScSla1-D1-D2
In short: as §1

[57] = molecular target: ScSla1-D3
In short: as §1

[58] = molecular target: SpAbp1-D1
In short: as §1

[59] = molecular target: SpBbc1
In short: as §1

[60] = molecular target: SpBzz1-D1
In short: as §1

[61] = molecular target: SpBzz1-D2
In short: as §1

[62] = molecular target: SpCyk3
In short: as §1

[63] = molecular target: SpHof1
In short: as §1

[64] = molecular target: SpHof1-2
In short: as §1

[65] = molecular target: SpHof1-3
In short: as §1

[66] = molecular target: SpHse1
In short: as §1

[67] = molecular target: SpLsb1
In short: as §1

[68] = molecular target: SpLsb4
In short: as §1

[69] = molecular target: SpMyo1
In short: as §1

[70] = molecular target: SpNbp2
In short: as §1

[71] = molecular target: SpPex13
In short: as §1

[72] = molecular target: SpRvs167
In short: as §1

[73] = molecular target: SpSla1-D1-D2
In short: as §1

[74] = molecular target: SpSla1-D3
In short: as §1

B1: unnamed (peptide)
chain: MAMRPIPPLPTESEY
B1 was tested, and the “SPOT peptide array binding signal intensity” value [1] was 9, the “SPOT peptide array binding signal intensity” value [2] was 8 and the “SPOT peptide array binding signal intensity” value [3] was 155. For the same binder, the “SPOT peptide array binding signal intensity” value [4] was 7, the “SPOT peptide array binding signal intensity” value [5] was at most 0 and the “SPOT peptide array binding signal intensity” value [6] was 13. For the same binder, the “SPOT peptide array binding signal intensity” value [7] was 55.5, the “SPOT peptide array binding signal intensity” value [8] was 87.8 and the “SPOT peptide array binding signal intensity” value [9] was 38. For the same binder, the “SPOT peptide array binding signal intensity” value [10] was 230, the “SPOT peptide array binding signal intensity” value [11] was 1930 and the “SPOT peptide array binding signal intensity” value [12] was at most 0. For the same binder, the “SPOT peptide array binding signal intensity” value [13] was 81, the “SPOT peptide array binding signal intensity” value [14] was 308 and the “SPOT peptide array binding signal intensity” value [15] was 353. For the same binder, the “SPOT peptide array binding signal intensity” value [16] was 2, the “SPOT peptide array binding signal intensity” value [17] was at most 0 and the “SPOT peptide array binding signal intensity” value [18] was 35. For the same binder, the “SPOT peptide array binding signal intensity” value [19] was 79, the “SPOT peptide array binding signal intensity” value [20] was 32 and the “SPOT peptide array binding signal intensity” value [21] was 71. The “SPOT peptide array binding signal intensity” value [22] was 54, the “SPOT peptide array binding signal intensity” value [23] was 39 and the “SPOT peptide array binding signal intensity” value [24] was 12. The “SPOT peptide array binding signal intensity” value [25] was 226, the “SPOT peptide array binding signal intensity” value [26] was 10 and the “SPOT peptide array binding signal intensity” value [27] was 186. For the same binder, the “SPOT peptide array binding signal intensity” value [28] was 11, the “SPOT peptide array binding signal intensity” value [29] was 1410 and the “SPOT peptide array binding signal intensity” value [30] was 35.2. The “SPOT peptide array binding signal intensity” value [31] was 628, the “SPOT peptide array binding signal intensity” value [32] was 528 and the “SPOT peptide array binding signal intensity” value [33] was at most 0. The “SPOT peptide array binding signal intensity” value [34] was 596, the “SPOT peptide array binding signal intensity” value [35] was 128 and the “SPOT peptide array binding signal intensity” value [36] was 110. For the same binder, the “SPOT peptide array binding signal intensity” value [37] was 4.5, the “SPOT peptide array binding signal intensity” value [38] was 2 and the “SPOT peptide array binding signal intensity” value [39] was at most 0. For the same binder, the “SPOT peptide array binding signal intensity” value [40] was at most 0, the “SPOT peptide array binding signal intensity” value [41] was at most 0 and the “SPOT peptide array binding signal intensity” value [42] was at most 0. The “SPOT peptide array binding signal intensity” value [43] was 106, the “SPOT peptide array binding signal intensity” value [44] was 304 and the “SPOT peptide array binding signal intensity” value [45] was at most 0. For the same binder, the “SPOT peptide array binding signal intensity” value [46] was 106, the “SPOT peptide array binding signal intensity” value [47] was 19.5 and the “SPOT peptide array binding signal intensity” value [48] was 4040. The “SPOT peptide array binding signal intensity” value [49] was 1070, the “SPOT peptide array binding signal intensity” value [50] was 21.5 and the “SPOT peptide array binding signal intensity” value [51] was 3. For the same binder, the “SPOT peptide array binding signal intensity” value [52] was 172, the “SPOT peptide array binding signal intensity” value [53] was 1090 and the “SPOT peptide array binding signal intensity” value [54] was 821. The “SPOT peptide array binding signal intensity” value [55] was 543, the “SPOT peptide array binding signal intensity” value [56] was 167 and the “SPOT peptide array binding signal intensity” value [57] was 82.2. For the same binder, the “SPOT peptide array binding signal intensity” value [58] was 13, the “SPOT peptide array binding signal intensity” value [59] was 4.75 and the “SPOT peptide array binding signal intensity” value [60] was 79.5. The “SPOT peptide array binding signal intensity” value [61] was 17, the “SPOT peptide array binding signal intensity” value [62] was 14 and the “SPOT peptide array binding signal intensity” value [63] was 140. The “SPOT peptide array binding signal intensity” value [64] was 110, the “SPOT peptide array binding signal intensity” value [65] was 26.8 and the “SPOT peptide array binding signal intensity” value [66] was 66. For the same binder, the “SPOT peptide array binding signal intensity” value [67] was 67.8, the “SPOT peptide array binding signal intensity” value [68] was 2610 and the “SPOT peptide array binding signal intensity” value [69] was 309. For the same binder, the “SPOT peptide array binding signal intensity” value [70] was 42.5, the “SPOT peptide array binding signal intensity” value [71] was 72 and the “SPOT peptide array binding signal intensity” value [72] was 1130. The “SPOT peptide array binding signal intensity” value [73] was 2 and the “SPOT peptide array binding signal intensity” value [74] was 28.

Source: the supplement of paper PMC4466140
